Laboratory results taken from PubChem BioAssay (Tox21).
Records with an inconclusive call do not appear. The source made the active and inactive calls. Calls come from the whole dose curve; as a rule, active = well fitted curve in the direction sought with a large enough effect in the repeat runs; inconclusive = weak or mixed curves; inactive = no such curve, though single readings can be large; an effect the other way counts as inactive or inconclusive.

Key:
[1] = A CellTox Green Cytotoxicity Assay to monitor cytotoxicity in HEK293 cells - 40 hour (AID 1224871); note: nearly all actives have a fitted effect of over 45% in size
Summary of the method: (§1)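 Seeding of HEK293 cells together with cytotoxicity dye preceded a 5 h incubation at 37 C/5% CO2. Test compounds in DMSO were then added and fluorescence monitored across 40 h.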

[2] = qHTS RealTime-Glo MT Cell Viability Assay in HEK293 cells - 16 hour (AID 1224872); note: top concentration of the series differs between compounds; nearly all actives have a fitted effect of over 50% in size
Summary of the method: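 HEK293 cells were seeded at 600 cells/well together with NanoLuc luciferase and cell-permeant prosubstrate, preincubated 5 h at 37 C/5% CO2, then given compound in DMSO by pintool. Luminescence from viable-cell prosubstrate reduction was read repeatedly over 40 h.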

[3] = qHTS RealTime-Glo MT Cell Viability Assay in HepG2 cells - 8 hour (AID 1224873); note: nearly all actives have a fitted effect of over 55% in size
Summary of the method: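 HepG2 cells (600/well) mixed with RealTime-Glo MT reagent, settled 5 h at 37 C/5% CO2 before compound addition. Nonlytic NanoLuc luminescence from viable-cell prosubstrate reduction read repeatedly during 40 h treatment at 37 C.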

[4] = qHTS RealTime-Glo MT Cell Viability Assay in HEK293 cells - 40 hour (AID 1224874); details: RealTime-Glo luminescence; max response: active compounds read low; note: nearly all actives have a fitted effect of over 50% in size
Summary of the method: (§2)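 Tox21 screen in HEK293 using RealTime-Glo MT chemistry, with cells and reagent co-dispensed. Luminescence proportional to viable cell number was captured at intervals during 40 h compound exposure at 37 C.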

[5] = A CellTox Green Cytotoxicity Assay to monitor cytotoxicity in HEK293 cells - 24 hour (AID 1224875); note: series mostly up to about 77 µM; nearly all actives have a fitted effect of over 45% in size
Summary of the method: as §1

[6] = A CellTox Green Cytotoxicity Assay to monitor cytotoxicity in HepG2 cells - 16 hour (AID 1224876); note: nearly all actives have a fitted effect of over 45% in size
Summary of the method: (§3)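 Nonlytic assay: viable cells exclude the dye, so fluorescence scales with cell death. HepG2 at 600 cells/well, compounds added after 5 h, signal read across 40 h.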

[7] = qHTS RealTime-Glo MT Cell Viability Assay in HepG2 cells - 32 hour (AID 1224877); note: nearly all actives have a fitted effect of over 55% in size
Summary of the method: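 HepG2 cells were seeded at 600 cells/well together with NanoLuc luciferase and a cell-permeant prosubstrate, preincubated 5 h at 37 C/5% CO2, then pin-dosed with compounds in DMSO. Nonlytic luminescence from viable cells was read at each time point.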

[8] = A CellTox Green Cytotoxicity Assay to monitor cytotoxicity in HepG2 cells - 24 hour (AID 1224878); note: nearly all actives have a fitted effect of over 45% in size
Summary of the method: as §3

[9] = A CellTox Green Cytotoxicity Assay to monitor cytotoxicity in HepG2 cells - 40 hour (AID 1224879); note: nearly all actives have a fitted effect of over 40% in size
Summary of the method: as §3

[10] = qHTS RealTime-Glo MT Cell Viability Assay in HEK293 cells - 0 hour (AID 1224880)
Summary of the method: as §2
% is set by controls: 0 for no effect and ±100 for the full control effect.

CCO[Si](CCCCl)(OCC)OCC
inactive: Potency [1] | Potency [2] | Potency [3] | max response [4] 0.203% | Potency [5] | Potency [6] | Potency [7] | Potency [8] | Potency [9] | Potency [10]

CCCCC/C=C\C/C=C\CCCCCCCC(=O)NC(C)c1ccccc1 (stereo not given)
inactive: Potency [1] | Potency [2] | Potency [3] | max response [4] -16.2% | Potency [5] | Potency [6] | Potency [7] | Potency [8] | Potency [9] | Potency [10]

c1ccc(CNCCNCc2ccccc2)cc1
inactive: Potency [1] | Potency [2] | Potency [3] | max response [4] 7.91% | Potency [5] | Potency [6] | Potency [7] | Potency [8] | Potency [9] | Potency [10]

CCOC(=O)c1cccnc1
inactive: Potency [1] | Potency [2] | Potency [3] | max response [4] 1.88% | Potency [5] | Potency [6] | Potency [7] | Potency [8] | Potency [9] | Potency [10]

CC(C)(C)OCC1CO1 (stereo not given)
inactive: Potency [1] | Potency [2] | Potency [3] | max response [4] -2.11% | Potency [5] | Potency [6] | Potency [7] | Potency [8] | Potency [9] | Potency [10]

CCn1cc(C(=O)O)c(=O)c2cnc(N3CCNCC3)nc21
inactive: Potency [1] | Potency [2] | Potency [3] | max response [4] 6.48% | Potency [5] | Potency [6] | Potency [7] | Potency [8] | Potency [9] | Potency [10]

O=C1OC(=O)C2C3C=CC(C3)C12 (stereo not given)
inactive: Potency [1] | Potency [2] | Potency [3] | max response [4] 12.9% | Potency [5] | Potency [6] | Potency [7] | Potency [8] | Potency [9] | Potency [10]

C[C@@H](c1ncncc1F)C(O)(Cn1cncn1)c1ccc(F)cc1F (stereo not given in full)
inactive: Potency [1] | Potency [2] | Potency [3] | max response [4] 3.08% | Potency [5] | Potency [6] | Potency [7] | Potency [8] | Potency [9] | Potency [10]

CC1=CCCC(C)(C)C12CCC(C)O2 (stereo not given)
inactive: Potency [1] | Potency [2] | Potency [3] | max response [4] -12.5% | Potency [5] | Potency [6] | Potency [7] | Potency [8] | Potency [9] | Potency [10]

COCC(C)OC(C)=O (stereo not given)
inactive: Potency [1] | Potency [2] | Potency [3] | max response [4] 8.38% | Potency [5] | Potency [6] | Potency [7] | Potency [8] | Potency [9] | Potency [10]

CCOC(=O)C(=O)CCc1ccccc1
inactive: Potency [1] | Potency [2] | Potency [3] | max response [4] 0.79% | Potency [5] | Potency [6] | Potency [7] | Potency [8] | Potency [9] | Potency [10]

C=CC1CC2C=CC1C2 (stereo not given)
inactive: Potency [1] | Potency [2] | Potency [3] | max response [4] 2.72% | Potency [5] | Potency [6] | Potency [7] | Potency [8] | Potency [9] | Potency [10]

NCc1ccccc1Sc1ccccc1CO
inactive: Potency [1] | Potency [2] | Potency [3] | max response [4] -17% | Potency [5] | Potency [6] | Potency [7] | Potency [8] | Potency [9] | Potency [10]

CC/C=C\CCOC(=O)CC
inactive: Potency [1] | Potency [2] | Potency [3] | max response [4] 0.388% | Potency [5] | Potency [6] | Potency [7] | Potency [8] | Potency [9] | Potency [10]

CCCCCCCCCOS(=O)(=O)O
inactive: Potency [1] | Potency [2] | Potency [3] | max response [4] 4.38% | Potency [5] | Potency [6] | Potency [7] | Potency [8] | Potency [9] | Potency [10]

O=C1c2ccccc2S(=O)(=O)N1CCCCN1CCN(c2ncccn2)CC1
inactive: Potency [1] | Potency [2] | Potency [3] | max response [4] -0.801% | Potency [5] | Potency [6] | Potency [7] | Potency [8] | Potency [9] | Potency [10]

C=CCOc1ccccc1OCC(O)CNC(C)C (stereo not given)
inactive: Potency [1] | Potency [2] | Potency [3] | max response [4] 4.45% | Potency [5] | Potency [6] | Potency [7] | Potency [8] | Potency [9] | Potency [10]

COC(C)OC
inactive: Potency [1] | Potency [2] | Potency [3] | max response [4] 5.31% | Potency [5] | Potency [6] | Potency [7] | Potency [8] | Potency [9] | Potency [10]

CCCCCCc1ccc(-c2ccc(C#N)cc2)cc1
inactive: Potency [1] | Potency [2] | Potency [3] | max response [4] -15.1% | Potency [5] | Potency [6] | Potency [7] | Potency [8] | Potency [9] | Potency [10]

CC(COCCO)OCCO (stereo not given)
inactive: Potency [1] | Potency [2] | Potency [3] | max response [4] 4.24% | Potency [5] | Potency [6] | Potency [7] | Potency [8] | Potency [9] | Potency [10]

COC(C)(C)CCO
inactive: Potency [1] | Potency [2] | Potency [3] | max response [4] 1.17% | Potency [5] | Potency [6] | Potency [7] | Potency [8] | Potency [9] | Potency [10]

O=C(CS)Nc1ccccc1
inactive: Potency [1] | Potency [2] | Potency [3] | max response [4] -18% | Potency [5] | Potency [6] | Potency [7] | Potency [8] | Potency [9] | Potency [10]
